# Screening results deposited in PubChem BioAssay by National Center for Advancing Translational Sciences (NCATS).
# Only some compounds are listed: those with a hit (about 2.6% of all), similar ones and a draw of the others.
# uPA surface inh: qHTS for Inhibitors of Cell Surface uPA Generation; cell surface uPA generation assay, qHTS; Potency, µM (doses to about 38.3 µM), inactives show top-dose activity change, negative = inhibition, usual class: inhibitors; 330,000 tested, 0.31% active; active means well fitted inhibition curve with a large enough effect; inconclusive means small, poorly fitted or top-dose-only effect; inactive means no such curve, though single readings can be large or run the other way; tested in mouse RAW 264.7 cells; further: potency means the concentration at half of the fitted maximal effect; on the % scale 0 is the no-effect control and ±100 the full control effect; nearly all actives have a fitted effect of over 55% in size
# ATXN2 expr inh: Primary qHTS for Inhibitors of ATXN expression; HEK-293 ATXN2-luciferase reporter, luminescence, 24 h; Potency, µM (top dose mostly 57 µM), inactives show at the top dose activity change, negative = inhibition, hits mostly inhibitors; 360,000 tested, 0.72% active; AID 1745845, 2022; further: potency means the concentration at half of the fitted maximal effect; on the % scale 0 is the no-effect control and ±100 the full control effect; nearly all actives have a fitted effect of over 55% in size
#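 ATXN2-luciferase reporter cells (luciferase flanked by upstream and downstream ATXN2 gene portions) were treated 24 h at 37 °C with compounds at up to 57 uM. SteadyGlo luminescence gave expression; GF-AFC fluorescence gave viability.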
# Giardia killer: Small Molecules that selectively kill Giardia lamblia: qHTS. Giardia lamblia trophozoite viability. 340,000 tested, 0.15% active. activity change, % at 7.66 µM, hits read low; in the data active means activity change below about -80%; inconclusive means between about -30% and that limit;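 further: parasites exposed to compound for two days anaerobically before the ATP read; on the % scale 0 is the no-effect control and ±100 the full control effect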
#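 Luminescence from cellular ATP indicates surviving trophozoites (100 cells/well) following 48 hrs anaerobic compound treatment at 37 deg C; signal develops 15-30 min at room temperature.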
# TGFb SMAD3 inh: qHTS for Inhibitors of TGF-b. 410,000 tested, 1.2% active. Potency, µM (top dose mostly 46.1 µM), without a hit: at the highest dose activity, negative = inhibition, usual class: inhibitors. HepG2 CAGA-GFP TGF-b/SMAD3 reporter, GFP fluorescence, 18 h; TGF-beta stimulated, 500 pg/mL final; further: potency means the concentration at half of the fitted maximal effect; on the % scale 0 is the no-effect control and ±100 the full control effect; nearly all actives have a fitted effect of over 65% in size
#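 TGF-beta reporter screen: HEPG2 CAGA-GFP, 1% FBS, 500 pg/mL TGF-beta final, 18 h; per-cell GFP summed per well; curves fitted and categorized by class.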
# S2 tox: Viability Counterscreen for Primary qHTS for Inhibitors of ATXN expression | S2 cells (HEK-293 line with an ATXN2-luciferase reporter) viability, CellTiter-Fluor protease fluorescence, 24 h | Potency, µM (titrated, usually from 56.7 µM), most hits filed as cytotoxic | 400,000 tested, 0.49% active; further: potency means the concentration at half of the fitted maximal effect; nearly all actives have a fitted effect of over 40% in size
# HepG2 tox: qHTS for Inhibitors of TGF-b: Cytotox Counterscreen; 410,000 tested, 0.76% active; AID 588856, 2011; HepG2 CAGA-GFP viability, ATP luminescence, 18 h; Potency, µM (series often up to 46.1 µM), for inactives: top-dose activity change, negative = cytotoxicity, usual class: cytotoxic; further: potency means the concentration at half of the fitted maximal effect
#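 HepG2 CAGA-GFP cells (1000/well, DMEM with 1% FBS) received compound, then TGF-beta at 500 pg/mL final, and were incubated 18 hours at 37 degrees C. Viability was read by CellTiter-Glo luminescence. Media-only wells were set as complete cell-killing and DMSO as no toxicity.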
# * marks the source's active call; other numbers are inactive results; i = inactive; ? = inconclusive; . = no result given; ! = not confirmed by another sample. Unless noted, the call rests on the fitted dose curve; in most records, active means well fitted curve in the direction sought with a large enough effect; inconclusive means small, poorly fitted or top-dose-only effect, or another doubt; inactive means no such curve, though single readings can be large; an effect the other way counts as inactive or inconclusive.
SMILES,uPA surface inh,ATXN2 expr inh,Giardia killer,TGFb SMAD3 inh,S2 tox,HepG2 tox
COc1ccc(N2CCN(C(=O)c3cc4ccc5cccnc5c4[nH]3)CC2)cc1,.,.,.,-12%,.,-4%
OC(c1ccc2c(c1)CN(Cc1ccc3nsnc3c1)CCO2)C1CCCCC1 (stereo not drawn),.,.,.,.,i,.
C=C(C(=O)c1ccccc1)C(NC(C)(C)C)c1ccccc1 (stereo not drawn),-9%,7.5µM*,-11,?,?,-89%
CC1=CC(C)(C)Nc2ccc(OC(=O)c3cccnc3)cc21,5%,?,13,-6%,?,13µM*
CC(C)(C)OC(=O)Nc1ccc(-c2cc(C(=O)NCCCCCCC(=O)NO)no2)cc1,.,39%,.,.,.,.
O=C(CCN1CCc2ccccc2CC1)c1ccc2c(c1)OCCO2,-11%,?,-5,?,?,1.4µM*
Cc1ccc(NC(=O)COC(=O)c2ccccc2OCC(=O)Nc2ccc(Br)cc2)c(C)c1,.,.,.,7%,.,0%
Cc1cc(C(=O)N/N=C/c2ccc(C)s2)n[nH]1,-1%,29%,-21,-2%,i,-2%
COCc1c(C(=O)N2CCN(C3CCCCC3)CC2)cnn1-c1ncc(C)c(-c2cccs2)n1,.,.,.,.,i,.
CC[C@@]1(C(=O)OC)N[C@H](CN(C)C(=O)Nc2ccc(C(F)(F)F)cc2)[C@@H]2C(=O)N(Cc3ccccc3)C(=O)[C@@H]21,9%,1%,13,-7%,i,-2%
COc1cc(OC)c(/C=C/c2cc3ccccc3c[n+]2C)c(OC)c1,.,.,.,7.9µM*,.,-37%
C[C@H](CO)N1C[C@H](C)[C@@H](CN(C)S(=O)(=O)c2cccs2)Oc2c(NC(=O)C3CC3)cccc2C1=O,9%,3%,11,1%,i,0%
OC(CNc1ccnc2cc(Cl)ccc12)CNC1CCCCC1 (stereo not drawn),-2%,32µM*,-11,?,.,-93%
CN(C)CCNC(=O)c1ccc(-n2c(-c3ccccc3)cc3c2CCCC3)cc1,.,.,.,?,.,18µM*
COC1=CC(=O)C=C(OC)C1=O,?,5.6µM*,-24,?,?,-118%
Cc1ccc2c(c1)COc1c3ccc(C(=O)NC(C)C)cc3nn1-2,7.1µM*,8%,-14,-21%,i,-23%
COC(=O)C1CCN(Cc2ccc3c(c2)CN(C(=O)c2ccc(-n4cnnn4)cc2)CCO3)CC1,.,.,.,.,i,.
COc1ccccc1/C=C/C1(C(=O)NC2CCCC2)CC(=O)N1c1ccc(C)cc1 (stereo not drawn),-11%,?,-5,?,?,-13%
CCOC(=O)c1ccccc1NC(=O)C1CCCO1 (stereo not drawn),8%,-6%,2,-4%,i,-33%
CCS(=O)(=O)CCSc1nc2ccccc2o1,-1%,7%,1,9%,i,2%
COC(=O)/C=C/COc1ccccc1[N+](=O)[O-],11µM*,.,-7,13%,i,2%
C#C[C@]1(O)CC[C@H]2[C@H]3CCc4cc(OC)ccc4[C@H]3CC[C@@]21C,.,-1%,.,.,.,.
FC(F)(F)c1nnc(-c2ccccc2)nc1Sc1ccc(Cl)cc1,-1%,28µM*,-10,0%,.,-5%
COc1ccc(OC)c(-c2oc3ccccc3c(=O)c2O)c1,-11%,3%,2,?,i,-6%
CCCCCCCCCCCC[n+]1ccc(C)c2ccccc21,.,.,.,?,.,-30%
SMILES,uPA surface inh,ATXN2 expr inh,Giardia killer,TGFb SMAD3 inh,S2 tox,HepG2 tox
CC(C)Cn1cnc2c(c(-c3ccccc3)c(-c3ccccc3)n2Cc2ccco2)c1=N,-8%,-38%,-7,?,?,13µM*
COc1ccc(CN2CCOc3ccc(C(O)c4cccnc4)cc3C2)cc1O (stereo not drawn),.,.,.,.,i,.
COc1cc(NC(=O)c2cc(Cl)ccc2Cl)ccc1NC(=O)c1cc2ccccc2o1,.,32µM*,.,-21%,.,-28%
O=C1C=CC(=O)N1c1ccc(O)cc1,-21%,.,19,?,i,7.9µM*
COC(=O)c1ccc2c(C(=Nc3ccc(N(C)C(=O)CN4CCN(C)CC4)cc3)c3ccccc3)c(O)[nH]c2c1,.,24µM*,.,.,.,.
COc1cc(=O)n2c(c1C(=O)NCc1ccco1)CCN(Cc1ccc3ccccc3c1)CC2,.,.,.,.,i,.
COc1ccc(-n2cccc2/C=C/[N+](=O)[O-])cc1,-7%,?,-19,18µM*,.,-60%
Clc1ccc(SCc2cc(N3CCOCC3)nc(-c3ccccn3)n2)cc1,-6%,6.3µM*,-7,?,?,-42%
COC(=O)c1cc(Cl)ccc1OC,.,7%,.,.,i,.
CCCCCCC(=O)N(O)C1CC(=O)N(c2ccc(F)cc2)C1=O (stereo not drawn),-10%,2%,-18,18µM*,?,-3%
CN1[C@@H]2CC[C@H]1CC(OC(=O)[C@@H](CO)c1ccccc1)C2 (stereo partly drawn),.,.,.,.,i,.
Cc1cccc(-c2nc(CN3CCCC(C(=O)NC4CCCCCC4)C3)c(C)o2)c1 (stereo not drawn),.,-17%,-9,11µM*,?,-59%
O=C(/C=C/c1ccccc1)c1cc(Br)ccc(=O)c1O,-18%,20µM*,-12,16µM*,?,-16%
COc1ccccc1-n1c(-c2ccccc2)c[nH]c1=S,21%,-21%,-30,-8%,?,-10%
COc1cccc2c1C(=O)c1c(O)c3c(c(O)c1C2=O)C[C@@](O)(C(=O)CO)C[C@H]3O[C@H]1C[C@H](N)[C@H](O)[C@H](C)O1,.,0.27µM*,.,.,.,.
Cc1ncc2c(c1CNC(=O)CN1CCCC1)CCN(C(=O)c1ccc(F)cc1F)C2,.,.,.,.,i,.
N#C/C(=N/Nc1ccc(OC(F)(F)F)cc1)C(N)=S,7.9µM*,.,1,?,.,-162%
C[C@H]1O[C@H](O[C@H]2[C@H](O)[C@@H](O)[C@@H](O[C@H]3[C@H](O)[C@@H](O)C(O)O[C@H]3CO)O[C@H]2CO)[C@H](O)[C@@H](O)[C@H]1N[C@H]1C=C(CO)[C@@H](O)[C@H](O)[C@@H]1O (stereo partly drawn),.,13%,.,.,.,.
